# Screening data from PubChem.
# AMA1 RON2 block = disrupts binding of P. falciparum AMA1 to RON2 | AID 720542 | Potency, µM (doses to about 58.2 µM), without a hit: at the highest dose activity change, negative = inhibition, actives largely listed as inhibitors | AlphaScreen AMA1-biotinylated RON2 peptide binding | 0.2% of 360,000 active;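 note: 0% = vehicle wells and -100% = peptide control; nearly all actives have a fitted effect of over 45% in size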
#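 AMA1 (3D7) with his tag at 25 nM final met compounds first, then biotinylated RON2 peptide at 25 nM; detection used donor plus acceptor beads, 10 µg/mL apiece, read by AlphaScreen after 30 min at room temperature.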
# Pf growth 96h = P. falciparum growth inhibition at 96 hour, primary screen for plastid delayed-death inhibitors; P. falciparum luciferase reporter growth, 96 h; Potency, µM (highest dose often 28.7 µM), for the others: at the top dose activity change, negative = inhibition, most hits filed as inhibitors; 6.9% of 320,000 active; AID 504834; note: % is set by controls: 0 for no effect and ±100 for the full control effect
#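 Cell-based qHTS: luciferase-tagged P. falciparum in erythrocytes (2% hematocrit, 0.05% parasitemia final) incubated with compounds for 96 hours, 37 C, 5% CO2; luciferase detection reagent then added and luminescence measured.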
# SARS PLpro yeast = inhibitors of SARS-CoV papain-like protease in yeast; S. cerevisiae expressing SARS-CoV PLpro, growth rescue; Potency, µM (series often up to 32.9 µM), without a hit: at the highest dose activity, positive = growth rescue, most hits filed as activators; 0.19% of 330,000 active; AID 485353; calls by dose curve; note: 0% is about no effect; nearly all actives have a fitted effect of over 55% in size
# NS1 inh = blocks influenza NS1 protein function | Potency, µM (doses to about 46.1 µM), inactives show top-dose activity, positive = more growth | 0.4% of 270,000 active | AID 2326; calls by dose curve; note: actives are rising curves; nearly all actives have a fitted effect of over 50% in size
#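 OD600 was taken as the measure of yeast growth restored by compound in an NS1-expressing S. cerevisiae strain. Cells had been washed out of glucose medium and diluted 1:100 into galactose -URA medium, pH 6.0.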
# Pf growth 48h = P. falciparum growth inhibition at 48 hours (one generation); AID 504832; 5.9% of 310,000 active; Potency, µM (titrated, usually from 28.7 µM), inactives show at the highest dose activity change, negative = inhibition, usual class: inhibitors; P. falciparum luciferase growth in erythrocytes, 48 h; note: % is set by controls: 0 for no effect and ±100 for the full control effect
#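 In quantitative HTS format, infected erythrocytes bearing luciferase-reporter parasites were treated for a single generation at 37 C. Luminescence after adding detection reagent served as the growth measure.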
# HCV inh = blocks hepatitis C virus | Huh7.5.1 HCVcc-Cre infection, luciferase reporter, 44 h | Potency, µM (series often up to 41.8 µM), inactives show at the highest dose activity change, negative = inhibition, usual class: inhibitors | 3.4% of 340,000 active | AID 651820; note: % is set by controls: 0 for no effect and ±100 for the full control effect
#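 Infectious HCV cell culture screen: compound-treated cells (1,000/well, pre-plated 4 h) are infected with HCVcc-Cre at roughly 0.5 moi and grown 44 h. Infection is quantified by luciferase signal after 15 min substrate incubation at room temperature.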
# * hit, by the source's call; ? = inconclusive; · = no result given; [ ] = another dose, or the depositor's remark. This is a sample that favours compounds with a hit; in the whole collection about 12% have one here. Unless noted, calls come from the whole dose curve; as a rule, active = well fitted curve in the direction sought with a large enough effect; inconclusive = small, poorly fitted or top-dose-only effect, or another doubt; inactive = no such curve, though single readings can be large; an effect the other way counts as inactive or inconclusive. Potency is the fitted concentration of half-maximal effect.
SMILES,AMA1 RON2 block,Pf growth 96h,SARS PLpro yeast,NS1 inh,Pf growth 48h,HCV inh
Cc1ccc2sc(-c3ccc(NC(=O)c4cc(-n5cnnc5)ccc4Cl)cc3)nc2c1,-9%,?,9%,13%,-95%,0.89µM*
COc1ccc2c(c1)[nH]c1c(N3CCN(Cc4ccc5c(c4)OCO5)CC3)ncnc12,-24%,?,-2%,-9%,2.6µM*,?
O=S(=O)(NC(=S)NC1CCCCC1)c1ccc(Cl)cc1,113%,0.52µM*,-1%,-50%,40%,16%
COc1ccc(C2=NN(C(=O)CSc3nc4ncc(Cl)cc4[nH]3)C(c3ccco3)C2)cc1 (configuration not stated),-1%,?,-1%,·,?,-18%
CCCCN(C)CCCNC(=O)C1CC(=O)N(Cc2ccc(OC)cc2)C1 (configuration not stated),4%,12µM*,·,-5%,19%,16%
COc1ccc(CN2CC3CC(C2)c2cccc(=O)n2C3)cc1OC (configuration not stated),0%,?,-6%,9%,2%,2%
CC(OC(=O)CCCC(=O)Nc1ccc(F)cc1)C(=O)c1ccccc1 (configuration not stated),5%,15%,-2%,-11%,?,9%
COCc1cc(C)nc(SCC(=O)Nc2ccccc2N2CCOCC2)c1C#N,33%,?,-3%,2%,?,-27%
Cc1cc(NC(=O)CCC(=O)N(CC(=O)NC2CCCC2)c2ccccc2)no1,-22%,15µM*,1%,-2%,?,-15%
CCC(=O)Nc1nn(C)c2nc3c(C)cccc3cc12,-2%,-10%,-12%,-9%,?,10µM*
COC(=O)C1=C(c2cccc(OCc3ccccc3)c2)C[C@@H]2CC[C@H]1N2C(=O)NCCOc1ccccc1,-6%,?,1%,·,9.3µM*,?
CCN(C(=O)c1cccc(S(=O)(=O)N2CCCCC2)c1)C1CCS(=O)(=O)C1 (configuration not stated),-8%,-4%,-1%,·,-2%,4%
Cc1ccc(C(=O)OC(C)C(=O)NC2CCCCC2)cc1S(=O)(=O)N1CCCCC1 (configuration not stated),6%,?,1%,·,7.4µM*,?
CCOc1cc(NC(=S)NCCCN2CCOCC2)c(OCC)cc1NC(=O)C1CCCCC1,4%,27%,0%,1%,7%,-56%
COc1ccc(Cc2noc(=O)[nH]2)cc1,-9%,·,·,·,·,·
COc1ccc(C(CNC(=O)COc2ccc(Cl)c(C)c2)N2CCCCC2)cc1 (configuration not stated),0%,7%,4%,-6%,?,?
CC1CCCCN1S(=O)(=O)c1ccc(NC(=O)c2cccc(-n3cnnn3)c2)cc1 (configuration not stated),-5%,?,-6%,0%,9.3µM*,?
O=C(Nc1ccc2c(c1)OCO2)c1cnn2c(C(F)(F)F)cc(-c3ccco3)nc12,5%,49%,-1%,-30%,·,?
NNC(=O)[C@H](Cc1ccccc1)NC(=O)NCCc1ccccc1,69%,4%,2%,6%,-1%,3%
CN(c1ccccc1)c1nc(N)c([N+](=O)[O-])c(N2CCCCC2)n1,-11%,18%,1%,-2%,5%,?
Cc1nn(C(C)C(=O)NC2CCCCCC2)c(=O)c2nn(-c3ccccc3)c(C)c12 (configuration not stated),-8%,12µM*,-7%,0%,-11%,?
CCOc1ccc(CSc2nc(C)cc(COC)c2C#N)cc1OCC,9%,-15%,-6%,3%,13µM*,?
